Compound activity (PubChem)
The sample as a whole holds a higher share of hits than the screen did.
ERK EGF block – blocks ERK signaling stimulated by EGF; AID 1454; hit rate 0.41% among 130,000; HEK293-V1b, EGF-stimulated phospho-ERK AlphaScreen; Potency, µM (highest dose often 11.5 µM), for the others: at the top dose activity change, negative = inhibition, hits mostly inhibitors;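 also: plate controls were stimulated vehicle wells for no effect and unstimulated vehicle basal for full effect; nearly all actives have a fitted effect of over 55% in size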
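Concentration-response of compounds against EGF-driven ERK phosphorylation in V1b-expressing HEK293 cells; 30 min preincubation, 5 min EGF, AlphaScreen detection; Normalized to DMSO basal and 25 nM EGF.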
NPSR antag – neuropeptide S receptor (human) antagonism, cAMP. Potency, µM (series often up to 38.3 µM), inactives show at the highest dose activity change, negative = inhibition, usual class: inhibitors. Q6W5P4. hit rate 1% among 220,000. AID 1461. CHO-NPSR cells, cAMP TR-FRET, antagonist mode; also: nearly all actives have a fitted effect of over 50% in size
Target sequence (Q6W5P4 whole entry, looked up): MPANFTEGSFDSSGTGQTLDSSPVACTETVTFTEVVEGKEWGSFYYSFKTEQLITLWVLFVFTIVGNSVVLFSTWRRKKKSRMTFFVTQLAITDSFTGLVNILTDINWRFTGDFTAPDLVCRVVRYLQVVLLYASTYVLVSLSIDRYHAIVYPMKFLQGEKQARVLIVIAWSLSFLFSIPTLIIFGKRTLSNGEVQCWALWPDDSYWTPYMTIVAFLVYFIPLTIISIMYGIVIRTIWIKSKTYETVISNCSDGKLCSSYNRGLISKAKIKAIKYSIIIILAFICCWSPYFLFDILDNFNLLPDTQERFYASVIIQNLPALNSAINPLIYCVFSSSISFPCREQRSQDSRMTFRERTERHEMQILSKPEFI
IMPase Li cell – cell-permeable IMPase inhibitors with lithium potentiation | CHO-M1 cells, IP1 TR-FRET (IP-One), carbachol + lithium | Potency, µM (doses to about 59.4 µM), for the others: at the highest dose activity, negative = IMPase inhibition, actives largely listed as inhibitors | hit rate 0.35% among 210,000;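 also: IP1 builds up when IMPase is blocked and the TR-FRET signal falls; plate controls were basal vehicle for no effect and high inhibitor control for full effect; nearly all actives have a fitted effect of over 50% in size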
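Test compounds were applied to CHO-M1 cells previously cultured for 16–30 h at 2000 per well. A small lithium amount accompanied them; after 30 min at 37C, IP1 was quantified by TR-FRET.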
Numbers without * were called inactive; ? = inconclusive; nt = not tested or not shown; [ ] = dose if it differs, or a comment. Calls follow the shape of the dose curve; as a rule, active = well fitted curve in the direction sought with a large enough effect; inconclusive = small, poorly fitted or top-dose-only effect, or another doubt; inactive = no such curve, though single readings can be large; an effect the other way counts as inactive or inconclusive. Unless noted, % is scaled to controls: 0 for no effect and ±100 for the full control effect; potency is read from the fitted curve at half-maximal effect.

SMILES	ERK EGF block	NPSR antag	IMPase Li cell
Oc1ccccc1Nc1nc(NCc2ccco2)c2ccccc2n1	31.6µM*	?	nt
COc1ccc(C(=O)Oc2c(CN3CCOCC3)cc(Cl)c3cccnc23)cc1	nt	-13.3%[46.1 µM]	43.8%[38.3 µM]
COC(=O)CCC(=O)c1oc2ccccc2c1NC(=O)CCCN1C(=O)c2ccccc2C1=O	nt	-9.1%[46.1 µM]	-9.0%[38.3 µM]
Cc1cccc2cc(/C=N/NC(=O)c3ccncc3)c(Cl)nc12	-3.0%[57.5 µM]	-5.7%	nt
COC(=O)[C@@H]1[C@@H]2C[C@H]3c4[nH]c5ccccc5c4CCN3C[C@@H]2CC[C@@H]1O	6.5%	nt	1.6%
O=C(Nc1nc2nccc(-c3ccccc3)n2n1)c1ccccc1	4.7%[57.5 µM]	5.4%[7.67 µM]	nt
CCN1/C(=C/c2sc(-c3ccccc3C)c[n+]2C)Sc2ccccc21	-9.1%	-15.8%	19.6%
O=[N+]([O-])c1ccc(CCO)cc1	nt	nt	22.3%
C[C@@H]1CCCN(CP(=O)(c2ccccc2)c2ccccc2)C1	nt	nt	-5.5%
CC(=O)O[C@H]1CC[C@@]2(C)C(=CC[C@@H]3[C@@H]4CC[C@H](c5cc(C(F)(F)F)n(C(C)=O)n5)[C@]4(C)CC[C@@H]32)C1	nt	nt	19.9%
C[C@@H](NC(=O)C1(N)CCCC1)C(=O)O	nt	nt	3.7%
Cc1ccc(NC(=O)c2cc([N+](=O)[O-])ccc2N2CCCC2)cc1	5.1%	-37.4%	8.6%
CCN(CC)c1ccc(/C=N/NC(=O)c2ccc(O)cc2)cc1	-2.3%	nt	5.3%
COc1ccc2c(c1)OCC(Cc1ccc(OC)c(OC(C)=O)c1)C2=O (stereo not drawn)	0.9%	nt	16.1%
CCCCCCCC/C=C\CCCCCCCC(=O)N(CCO)CCO	nt	nt	-9.3%
NS(=O)(=O)c1ccc(CCNS(=O)(=O)c2ccc(Cl)nc2)cc1	4.0%[57.5 µM]	-17.2%	nt
COc1ccc(/C=N\Nc2ccc([N+](=O)[O-])cc2[N+](=O)[O-])c(C(=O)O)c1OC	?	27.0%	nt
Cc1ccc(-c2cc(C(=O)O)c3cc(Br)ccc3n2)o1	10.2%	-14.9%	11.2µM*
O=C(Oc1c(CN2CCOCC2)cc(Cl)c2cccnc12)c1ccccc1Cl	-2.7%	7.94µM*	19.2%
C[C@@H](O)CNC(C)(C)CC(=O)N[C@@H]1CCc2ccccc2N(Cc2ccc(-c3ccccc3-c3nn[nH]n3)cc2)C1=O	nt	nt	21.3%
Cc1ccc(S(=O)(=O)NCCNC(=O)c2cc(OCC(F)(F)F)ccc2OCC(F)(F)F)cc1	nt	-0.5%[46.1 µM]	11.2µM*
Cc1cccc(NC(=O)Nc2ccc(Oc3c(F)c(F)c(F)c(F)c3F)cc2)c1	nt	-8.2%[46.1 µM]	2.0%[38.3 µM]
O=[N+]([O-])c1cc(-n2cccc2)ccc1N1CCOCC1	28.2µM*	14.3%	13.0%
O=C(O)CNC(=O)c1ccc(CO)o1	nt	nt	7.4%
O=C(Nc1ccc(Oc2c(F)c(F)c(F)c(F)c2F)cc1)OC1CCN2Cc3ccccc3N=C12 (stereo not drawn)	-2.7%[57.5 µM]	2µM*	nt
SMILES	ERK EGF block	NPSR antag	IMPase Li cell
Cc1cc(NC(=O)c2ccccc2F)on1	-3.2%	11.3%	-1.6%
Cc1cccnc1Nc1nc(-c2ccccn2)cs1	nt	0.794µM*	20.2%[38.3 µM]
COc1ccc(C(=O)CCC(=O)Nc2cccnc2)cc1	7.4%	1.2%	-4.5%
NS(=O)(=O)c1ccc(CCNC(=O)c2cc(-c3ccc(Br)cc3)nc3ccccc23)cc1	4.4%	-33.9%	15.1%
COCCNc1ncnc2ccc(-c3ccccc3C)cc12	nt	nt	7.0%
Cc1ccccc1NC(=O)CSc1nc2cc3c(cc2cc1C)CCC3	nt	-9.0%[46.1 µM]	8.2%[38.3 µM]
Cc1ccc(C(=O)C2=C(O)C(=O)N(CCCn3ccnc3)C2c2ccc(OC(C)C)cc2)o1 (stereo not drawn)	nt	?	14.1µM*
Cc1ccc2[nH]c(=O)c(CN(Cc3ccc4c(c3)OCO4)Cc3nnnn3C3CCCC3)cc2c1	nt	12.6µM*	-0.8%[38.3 µM]
c1ccc(C(c2cccc3c2ccc2ccccc23)[C@H](c2ccccc2)c2cccc3c2ccc2ccccc23)cc1 (stereo partly drawn)	nt	nt	2.9%
CN(Cc1ccco1)c1ncncc1-c1ccc2c(c1)OCO2	nt	nt	23.3%
Cc1nc(-n2[nH]c3c(c2=O)CCCC3)[nH]c(=O)c1Cc1ccccc1	nt	7.94µM*	29.4%[38.3 µM]
CCN(CC)c1ccc(N=Nc2nn(C)c(C)c2[N+](=O)[O-])cc1	15.8µM*	-8.6%	15.7%
Nc1nc2c(c(=O)[nH]1)CN(CCCN1CCOCC1)CN2	nt	nt	0.3%
CC1=CC(=O)C=C(C)C1=NOS(=O)(=O)c1ccccc1	nt	7.94µM*	57.3%[38.3 µM]
CC(=O)C1=C(C)NC(SCC(=O)c2ccccc2)=C(C#N)C1c1ccco1 (stereo not drawn)	nt	?	1.6%[38.3 µM]
Cc1cc(=O)oc2cc(O[C@@H]3O[C@H](C(=O)O)[C@@H](O)[C@H](O)[C@H]3O)ccc12	-11.5%	nt	7.4%
COc1cccc([C@@H]2Oc3ccc(Br)cc3[C@H](O)[C@H]2O)c1	0.6%	nt	-5.0%
CCOc1cccc2oc(-c3ccccc3Cl)cc(=O)c12	nt	nt	20.8%
C=C1C(c2ccc(C)cc2)=CCc2cc(C)cc(C)c21	nt	nt	13.4%
N#CCCn1c(=O)c(-c2ccc(F)cc2)nc2cnc(N3CCNCC3)nc21	nt	nt	-11.9%
NNC(=O)c1[nH]c2ccc(Br)cc2c1-c1ccccc1	-11.6%[57.5 µM]	20.6%	nt
CCc1nc(SCC(=O)Nc2nc3c(s2)CCCC3)c2ccccc2n1	nt	9.6%[46.1 µM]	10µM*
Cc1cc(Br)ccc1SCC(=O)OCC(=O)N1CCN(C(=O)c2ccco2)CC1	nt	-3.5%[46.1 µM]	-9.0%[38.3 µM]
COc1ccccc1/C=N/NC(=Nc1ccc(C)cc1)c1nc2ccccc2s1	nt	-25.1%[46.1 µM]	-15.1%[38.3 µM]
COc1cccc(CNc2ncc(Br)cc2Br)c1O	nt	10µM*	3.6%[38.3 µM]
O=C(O)[C@H]1O[C@H]1C(=O)O	nt	nt	-3.4%
COc1ccc2nc3cc(Cl)ccc3c(Nc3cc(C(C)C)c(O)cc3C)c2c1	17.8µM*	?	nt
ON=C1CCCCC1	nt	nt	1.3%
C=CCn1cc(/C=N/Nc2nc3ccccc3[nH]2)c2ccccc21	2.8%	10µM*	14.3%
